± gives the standard deviation. In all, about 6,200 sequences were measured (“pre-steady-state target cleavage rate”: median about 0.29, highest 2% from about 2 on). For the sample, the highest values were picked, then their nearest neighbours and some sequences at random.
test system: MIWI (PIWIL1) piRISC loaded with piRNA #1 (30 nt); experiment: pre-steady-state target cleavage rate (min^-1); MIWI and MILI are mouse PIWI proteins and EfPiwi is from a freshwater sponge; tags in brackets are library labels; higher = faster piRNA-guided slicing of the target; conditions: guide: piRNA #1 5'p-UGAGGUAGUAGGUUGUAUAGUAUCCAGAGG; auxiliary factor: 500 nM mouse GTSF1
Experimental: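 Cleave-'n-Seq: a library of target RNAs (target site embedded in constant flanks, ACAGCATTCCGCGTTAGTGATATCCG... 5' flank; DNA-blocked outside the site) at 0.1 nM was incubated with 1 nM active mouse MILI or MIWI piRISC (synthetic 5'-monophosphorylated piRNA guide) with or without 500 nM mouse GTSF1 at 33 °C for 1 min to 16 h. Uncleaved targets were sequenced and normalised to non-target controls, and the pooled three trials were fitted to a burst-and-steady-state model to give the pre-steady-state cleavage rate (min^-1; k3 is constrained to at most 1e-4). Sequence is the target site only; target names encode pairing extent (gX:gY) and contiguous / 1-mismatch / 2-mismatch / bulge geometry. Fits with R² ≤ 0 are excluded.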

| Sequence | pre-steady-state target cleavage rate |
| --- | --- |
| GCUCUGGAUACUAUACAACCUAUUACCUCA | 1.88 ± 0.13 |
| GGUCAGGAUACUAUACAACCUACUAGCUCA | 0.255 ± 0.033 |
| GGUCUGCAUACAAUACAACCUACUACCUCA | 1.45 ± 0.11 |
| GGAGUGCAUACUAUACAACCUACUACCUGA | 0.513 ± 0.077 |
| GCUCUGGAUACUAUACAACCUACUACCUUCA | 1.9 ± 0.13 |
| CCUCUGGAUACUAUUCAACCUACAACCUCA | 1.62 ± 0.13 |
| CCACUCGAUACUAUACAACCUACUACCUCA | 2.13 ± 0.14 |
| GGAGAGGAUACUAUACAACCUACCUACCUCA | 1.05 ± 0.059 |
| GCUCAGGAUUCUAUACAACCUACUACCUCA | 1.87 ± 0.092 |
| GGAGACCUUACUAUACAUGGUACUACCUCA | 0.00452 ± 0.0025 |
| CCUCUGGAUACUAUCCAACCUACUACCUCA | 2.1 ± 0.14 |
| GGUCUGGAAACUAUACAACCUACUACCACA | 0.461 ± 0.05 |
| CCUCUGGAUACUAUACAACCUACUACUCUCA | 2.32 ± 0.16 |
| GGUCUGGAUAGUAUACAACGUACUACCUCA | 0.319 ± 0.047 |
| GGAGUGGAUACUAUACUACCUAGUACCUCA | 0.283 ± 0.04 |
| CCUCUGGAUACUAAACAACCUACUACCUCA | 1.86 ± 0.12 |
| GCUCUCGAUACUUUACAACCUACUACCUCA | 1.69 ± 0.11 |
| GCUCAGGAUACUAUACAACCUACUACCUGA | 0.681 ± 0.042 |
| GGAGACCUAAAUAUACAACCUACUACCUCA | 0.106 ± 0.021 |
| GCUCUGGAUACUAUACAACCUACUACUCA | 1.64 ± 0.14 |
| CCUCUGAAUACUAUACAACCUACUACCUCA | 2.09 ± 0.13 |
| GCUCUGGAUACUAAACAACCUACAACCUCA | 1.23 ± 0.089 |
| GGAGAGGAUACUAUACAUCCUACUUCCUCA | 0.0568 ± 0.0099 |

| Sequence | pre-steady-state target cleavage rate |
| --- | --- |
| GGAGAGGAUACUAUGCAACCUACUACCUCA | 1.62 ± 0.095 |
| GGAGACGAUACUAUACAACCUACUACCUCG [g2:g24:cont:t1G] | 1.1 ± 0.063 |
| CCUCUGGAUACUAUAGAACCUACAACCUCA | 0.0249 ± 0.007 |
| GGUCAGGAUACUAUACAUCCUACUACCUCA | 1.54 ± 0.079 |
| GGUGUGGAUACUAUACAACCUACUACCUGA | 0.419 ± 0.069 |
| GCUCUGGAUAAUAUACAACCUACUACCUCA | 2.07 ± 0.13 |
| GGAGUGCAUUCUAUACAACCUACUACCUCA | 1.32 ± 0.11 |
| CCUCUGGAUACUAUACAACCUACUAACCUCA | 2.09 ± 0.13 |
| GGUCUGGAUACGAUACAACCUACUACCUCA | 1.79 ± 0.11 |
| GGAGACCUAUGAUAUGUACCAACAACCUCA | < 0.0001 |
| GGAGACCUAAGUAUUCAACCUACUACCUCA | 0.00289 ± 0.0023 |
| CCUCUGGAUACUAUACAACCCUACUACCUCA | 0.00658 ± 0.0036 |
| GCUCUCGAUUCUAUACAACCUACUACCUCA | 2.09 ± 0.12 |
| GGACUGGAAACUUUACAACCUACUACCUCA | 0.689 ± 0.076 |
| GGAGACCUAUGUAUACAACCUACUACCUGCA | 0.0855 ± 0.011 |
| GGAGACGAUACUAUACAUGCUACUACCUCA | 0.755 ± 0.037 |
| GGAGACGAUACUAUACAACCUACAUCCUCA | 0.342 ± 0.029 |
| GGAGACCUAACUAUACAACGUACUAGCUCA | 0.024 ± 0.0084 |
| GGACUGGAUACUAUACUACCUACAACCUCA | 0.39 ± 0.057 |
| CCUCACGAUACUAUACAACCUACUACCUCA | 2.1 ± 0.12 |
| GCUCUCGGAUACUAUACAACCUACUACCUCA | 1.76 ± 0.088 |
| CCUCUGCAUACUAUACAACCUACUACCACA | 2.37 ± 0.19 |
